Assay outcomes: PubChem BioAssay, The Scripps Research Institute Molecular Screening Center
CHRM1 PAM = positive allosteric modulators of human M1 muscarinic receptor. P11229. CHO-K1 hM1, Fluo-8 calcium fluorescence, ACh EC20; 0% = ACh EC20, 100% = maximal ACh. activation, % at 3 µM. 360,000 tested, 0.088% active; in the data active = activation above about 19%, passing the limit was not always enough
Target sequence (P11229 whole entry, looked up): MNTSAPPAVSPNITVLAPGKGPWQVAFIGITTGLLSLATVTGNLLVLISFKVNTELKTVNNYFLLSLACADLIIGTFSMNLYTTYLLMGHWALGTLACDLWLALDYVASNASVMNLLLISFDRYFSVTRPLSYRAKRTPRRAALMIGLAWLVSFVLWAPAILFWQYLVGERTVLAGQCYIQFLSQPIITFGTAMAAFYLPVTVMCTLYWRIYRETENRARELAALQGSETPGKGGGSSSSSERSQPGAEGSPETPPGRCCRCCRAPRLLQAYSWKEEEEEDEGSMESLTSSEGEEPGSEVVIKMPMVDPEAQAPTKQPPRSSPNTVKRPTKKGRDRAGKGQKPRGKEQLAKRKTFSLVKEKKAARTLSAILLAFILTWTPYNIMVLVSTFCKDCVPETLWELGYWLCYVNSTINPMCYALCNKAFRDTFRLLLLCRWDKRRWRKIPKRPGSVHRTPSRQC
CHO-K1 Ca PAM = counter-screen for M1 PAMs: effect in parental CHO-K1 cells. ATP EC20, Fluo-8 calcium fluorescence; 0% at ATP EC20, 100% at ATP max. activation, % at 3 µM. 360,000 tested, 0.02% active;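 active = activation above the run cutoff, the mean activation of all test compounds plus 3 SD, cut at about 40% in these data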;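 also: peak over basal fluorescence ratio in a 140 s read after ATP addition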
CHO-K1 Ca antag = M1 antagonist counterscreen hit in parental CHO-K1 cells. ATP-induced calcium, Fluo-8 fluorescence. inhibition, % at 3 µM. 360,000 tested, 0.6% active;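 active = inhibition above a per-plate cutoff, the plate's mean sample inhibition plus 3 SD, cut at about 24% in these data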
CHO-K1 Ca ag = counter-screen for M1 agonists: effect in parental CHO-K1 cells; 360,000 tested, 0.48% active; AID 602248; activation, % at 3 µM; Fluo-8 calcium fluorescence; scaled to maximal ATP response, vehicle zero; in the data active = activation above about 15%;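 also: untransfected CHO-K1 host cells lacking M1 receptor as counterscreen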
M1 ag = human M1 muscarinic receptor agonism. CHO-K1 hM1, Fluo-8 calcium fluorescence, agonist mode; 0% DMSO, 100% acetylcholine EC100. activation, % at 3 µM. 360,000 tested, 0.33% active. AID 588814;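 active = activation above the run's mean compound activation plus 3 SD, cut at about 16% in these data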;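 also: peak over basal fluorescence ratio within a 140 s kinetic read after compound addition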
M1 antag = antagonists of human M1 muscarinic receptor | P11229 | CHO-K1 hM1, Fluo-8 calcium fluorescence, ACh EC80 antagonist | inhibition, % at 3 µM | 360,000 tested, 1.3% active;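 active = percent inhibition above its own plate's cutoff, namely the mean of that plate's compound wells plus 3 SD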;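 also: peak over basal fluorescence ratio during 140 s after agonist addition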
Large screens that a line does not name were inactive. The list is not random: actives were taken first. Their share in the collection is about 2.4%.

CCOC(=O)C1CCCN(C(=O)c2ccc(-c3ccc([N+](=O)[O-])cc3)o2)C1 (stereo not drawn)	M1 ag 39
CCCCN(CCCC)c1cn[nH]c(=O)c1Cl	M1 antag 27
CCN1CCN(c2ccc(NC(=O)c3cc4ccccc4cc3OC)cc2C)CC1	M1 antag 99
C[C@@H]1ON(C)[C@H]2C[C@H]3c4[nH]c5ccccc5c4CCN3C(=O)[C@@H]12	none
Cc1cc(C)cc(OCC(=O)OCC(=O)NCc2cccs2)c1	CHO-K1 Ca antag 31
Cc1cccc(C)c1NC(=O)c1cc(S(=O)(=O)N2CCc3ccccc32)cn1C	none
O=C(O)CN1C(=O)/C(=C/c2ccccc2Br)Oc2ccccc21	none
Cc1ccc(C(C)NC(=S)NCc2ccc(F)cc2)cc1C (stereo not drawn)	none
O=C(CSc1nnc(Cn2nnc3ccccc32)o1)Nc1cccc(Cl)c1	none
COc1cc2c(cc1OC)CN(C(=O)Nc1ccccc1Cl)CC2	none
Cc1cccc2c(N=NC(=O)c3ccc(NS(=O)(=O)c4cccs4)cc3)c(O)[nH]c12	M1 antag 37
CC(=O)c1ccc(OCc2cc(C(=O)NC(C)CCn3cccn3)no2)cc1 (stereo not drawn)	none
C[C@@H]1CN([C@@H](C)CO)C(=O)CCCn2cc(nn2)CO[C@H]1CN(C)S(=O)(=O)c1ccc(-c2ccccc2)cc1	none
COc1ccccc1Cc1c(C2CCCCC2)nc2ccc(Br)cn12	none
COc1cccc(NS(=O)(=O)c2ccc3c(c2)CCN3C(C)=O)c1	none
CC(=O)Nc1ccc(CN(C)c2c(C)nc3ccc(C(=O)N4CCN(c5ccccc5)CC4)cn23)cc1	none
NC(=O)c1ccc(NC(=O)COC(=O)c2ccc3c(c2)OCCO3)cc1	CHO-K1 Ca ag 20
CN(C)Cc1cc(C(F)(F)F)ccc1C(O)(c1ccccc1)c1ccccc1	M1 antag 101.4
Cc1cc(C)c2c(=O)n(CC(=O)Nc3cccc(Cl)c3C)sc2n1	CHO-K1 Ca ag 19, M1 ag 17
O=C1/C(=C\c2cc(Cl)c(O)c(Cl)c2)SC(=S)N1Cc1ccccc1	CHO-K1 Ca ag 16.2, M1 ag 51.4, M1 antag 53.6
Cn1c(=O)c2cc(NC(=S)NC3CCCCC3)ccc2n1-c1ccccc1	none
O=C(NCC(=O)N(CC1CCCO1)C(C(=O)NC1CCCCC1)c1ccccc1)c1cccs1 (stereo not drawn)	none
N=C(N)SCc1ccccn1	M1 ag 29.9
CCC(Oc1ccccc1)C(=O)OCC(=O)Nc1sccc1C(N)=O (stereo not drawn)	CHO-K1 Ca ag 16.9
O=C(NCC(=O)N1CCCCCCC1)c1ccc(Cl)c(Cl)c1	none
O=S(=O)(CCN1CCCCC1)CCS(=O)(=O)CCN1CCCCC1	none
O=C(c1ccncc1)N1CCN(C2CCC(c3ccccc3)CC2)CC1 (stereo not drawn)	none
c1ccc(Cc2noc(CN3CCCN(C4Cc5ccccc5C4)CC3)n2)cc1	M1 antag 100
CC1(C(=O)NS(=O)(=O)c2cccc(Cl)c2)CCN1C(=O)C1(c2ccc(Cl)cc2)CCC1 (stereo not drawn)	none
Cc1ccc(CN2C(=O)CCC2C(=O)NCCc2ccccc2)cc1 (stereo not drawn)	none
Cc1c(C(=O)NCc2ccc3c(c2)OCCO3)sc(=O)n1Cc1ccc2c(c1)OCO2	none
O=C(c1ccco1)N1N=C(c2ccc3nccnc3c2)CC1c1ccccc1 (stereo not drawn)	CHO-K1 Ca PAM 47
COc1ccc(-c2nnc(NC(=O)C(C)C)s2)c(OC)c1	M1 antag 39
Cc1cc(F)ccc1S(=O)(=O)N1CCCOC1CNC(=O)C(=O)NC1CCCC1 (stereo not drawn)	none
COCOc1ccc(/C=C/C(=O)c2c(OCOC)cc(OCOC)c(CC=C(C)C)c2O)cc1OCOC	CHO-K1 Ca antag 29
O=C1NC(c2ccccc2)CCO1 (stereo not drawn)	CHRM1 PAM 29
CCOC(=O)C1CCN(C(=O)COC(=O)CSc2ccccc2C)CC1	none
COc1ccc(OC)c(C(=O)N2CCC(C(=O)c3ccc(F)cc3)CC2)c1	CHO-K1 Ca antag 24.0
CCCN1CCN(CCCNC(=O)c2cc3c(=O)oc4ccc(C)cc4c3s2)CC1	M1 ag 21
Nc1ncnc2c1ncn2[C@@H]1O[C@H](C(=O)N2CCN(Cc3ccccn3)CC2)[C@@H](O)[C@H]1O	none
CCCCCOc1ccc(Br)cc1CSC(=N)N	CHO-K1 Ca antag 24.2, M1 antag 24.1
CCN(CC)S(=O)(=O)c1cc(NC(=O)c2cc(-c3ccccn3)nc3ccccc23)ccc1C	none
O=C1NCCN(CC2CCN(CCc3ccccc3)CC2)C1=O	none
CCCCC(=O)NNC(=S)NCc1ccccc1	M1 antag 39
O=C(CCN1CCN2CCCC2C1)N1c2ccccc2Sc2ccc(Cl)cc21 (stereo not drawn)	M1 antag 83
Cc1ccc(OCCOC(=O)c2cc(S(=O)(=O)N3CCCCC3)ccc2N2CCOCC2)cc1	M1 antag 28
Cc1cc(OC(C)C(=O)NCCc2c[nH]c3ccccc23)c2c(C)cc(=O)oc2c1 (stereo not drawn)	none
CSc1nsc(SC)c1NC(=O)Nc1ccccn1	CHO-K1 Ca PAM 49
Cc1nc(SCc2ccc(Cl)cc2)ncc1C(=O)O	CHO-K1 Ca ag 21
COc1ccc(NC(=O)CSCC(=O)N(C)Cc2cccc(OC)c2OC)cc1	CHO-K1 Ca antag 26
Cc1ccc(NC(=O)Cc2nn(C)c(=O)c3ccccc23)cc1F	none
O=C(Nc1ccc(OCC(F)(F)C(F)F)c(C(F)(F)F)c1)c1ccc(Cl)cc1	M1 antag 36.3
N#CCOC(=O)[C@H](Cc1c[nH]c2ccccc12)NS(=O)(=O)c1ccc(Cl)cc1	none
Cn1c(=O)oc2cc(S(=O)(=O)NCCC(=O)N3CCN(c4ccccc4F)CC3)ccc21	none
Cc1cccc(C=Nc2ccc3c4c(cccc24)CC3)c1O	CHO-K1 Ca antag 25, CHO-K1 Ca ag 15
COc1cc(Cl)c(C)cc1NC(=O)c1ccccc1NC(=O)CN1CCN(C(C)=O)CC1	none
COCCN=c1scc(-c2cc(OC)ccc2OC)n1/N=C/c1c[nH]c2ccccc12	M1 ag 16.0
O=C(NC(=S)NNC(=O)c1cccs1)c1ccc(Br)o1	M1 ag 33
CCOC(=O)Nc1ccc2c(c1)N(C(=O)N1CCN(C)CC1)c1ccccc1S2	M1 antag 97
OCC1(Cc2cccc(C(F)(F)F)c2)CCN(Cc2cc(F)cc(F)c2)CC1	none
